Compounds with a hit are over-represented: about 2.3% of the library has one in this group of screens.
Nrf2 ARE act: Nrf2 pathway activation | AREc32 ARE-luciferase reporter (MCF7-derived line), luminescence, 24 h | Potency, µM (top dose mostly 46.1 µM), inactives show top-dose activation, actives largely listed as activators | 410,000 tested, 0.31% active; note: potency is the fitted concentration of half-maximal effect; % of control where 0% means no effect; nearly all actives have a fitted effect of over 65% in size
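Each well held 1000 AREc32 cells, which were incubated with compound for 24 hr at 37 deg C after overnight attachment, and ARE reporter activity was quantified by firefly luciferase luminescence.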
Nrf2 block: Nrf2 pathway inhibition; A549 ARE-Fluc reporter, luciferase luminescence, 18-24 h; Potency, µM (series often up to 46 µM), without a hit: top-dose activity change, negative = inhibition, usual class: inhibitors; 360,000 tested, 2.1% active; AID 504444; note: potency is the fitted concentration of half-maximal effect; % is set by controls: 0 for no effect and ±100 for the full control effect; nearly all actives have a fitted effect of over 60% in size
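Nrf2 activity is the BugLite luminescence, read 15 min after reagent at room temperature, following CellTiter-Fluor cytotoxicity readout (30 min, 37C). Compound titrations were applied for 18-24 h to 5000 A549 ARE_Fluc cells/well in 5% FBS OPTI-MEM.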
Giardia kill: kills Giardia lamblia. activity change, % at 7.66 µM, hits read low. Giardia lamblia trophozoite viability. 340,000 tested, 0.15% active. AID 540267; in the data active = activity change below about -80%; inconclusive = between about -30% and that limit;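 note: parasites exposed to compound for two days anaerobically before the ATP read; % is set by controls: 0 for no effect and ±100 for the full control effect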
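Trophozoite viability was measured as ATP-dependent luminescence, read 15-30 min after reagent addition. Before that, parasites at 100 cells/well were exposed to compounds for 48 h, anaerobically, at 37 deg C.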
mIDH1 inhibitor: inhibitors of human mutant IDH1 R132H. O75874. IDH1-R132H enzyme, NADPH consumption, diaphorase/resazurin fluorescence. Potency, µM (titrated, usually from 76.6 µM), inactives show at the highest dose activity change, negative = inhibition, actives largely listed as inhibitors. 390,000 tested, 0.093% active; note: potency is the fitted concentration of half-maximal effect; % is set by controls: 0 for no effect and ±100 for the full control effect; nearly all actives have a fitted effect of over 65% in size
Target sequence (O75874 whole entry R132H, stated change not applied): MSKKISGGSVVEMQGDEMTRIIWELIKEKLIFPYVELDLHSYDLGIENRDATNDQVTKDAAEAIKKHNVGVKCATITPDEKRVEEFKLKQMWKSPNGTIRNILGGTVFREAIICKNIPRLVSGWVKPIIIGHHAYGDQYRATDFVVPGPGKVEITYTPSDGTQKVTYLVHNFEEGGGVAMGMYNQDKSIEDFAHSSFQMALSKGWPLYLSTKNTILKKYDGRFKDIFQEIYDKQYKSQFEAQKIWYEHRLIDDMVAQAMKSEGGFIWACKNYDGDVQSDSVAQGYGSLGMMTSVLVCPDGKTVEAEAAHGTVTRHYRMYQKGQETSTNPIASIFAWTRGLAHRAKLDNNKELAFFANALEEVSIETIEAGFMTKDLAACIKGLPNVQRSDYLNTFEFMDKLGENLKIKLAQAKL
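IDH1-R132H (0.5 ug/mL) preincubated 30 min with compound, then NADPH (0.016 mM) and alpha-KG (2 mM) added; 80 min at RT, pH 7.5. Remaining NADPH coupled via diaphorase/resazurin to fluorescence (540/590 nm); concentration-response curves normalized to no-enzyme control.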
A549 tox-1: kills or reduces viability of A549 cells in Nrf2 counter-screen; A549 ARE-Fluc cells, CellTiter-Fluor viability, 18-24 h; AID 504648; Potency, µM (series often up to 46 µM), inactives show top-dose activity change, negative = cytotoxicity, hits mostly inhibitors; 390,000 tested, 0.16% active; note: potency is the fitted concentration of half-maximal effect; % is set by controls: 0 for no effect and ±100 for the full control effect
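A549 ARE-Fluc cells in 5% FBS OPTI-MEM, 5000 cells/well, rested 2 h then exposed to compounds in concentration-response for 18-24 h at 37 °C. Viability by CellTiter-Fluor fluorescence (Ex 405/Em 525) after 30 min; luciferase luminescence (BugLite, 15 min, RT) read afterwards.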
Apoferritin bind: candidate novel general anesthetic via apoferritin binding. P02791. apoferritin/1-aminoanthracene competitive binding, fluorescence. Potency, µM (highest dose often 77.5 µM), without a hit: at the highest dose activity change, negative = displacement, hits mostly inhibitors. 350,000 tested, 0.074% active. AID 485281; note: potency is the fitted concentration of half-maximal effect; % is set by controls: 0 for no effect and ±100 for the full control effect; nearly all actives have a fitted effect of over 20% in size
Target sequence (P02791 2-175 limits assumed): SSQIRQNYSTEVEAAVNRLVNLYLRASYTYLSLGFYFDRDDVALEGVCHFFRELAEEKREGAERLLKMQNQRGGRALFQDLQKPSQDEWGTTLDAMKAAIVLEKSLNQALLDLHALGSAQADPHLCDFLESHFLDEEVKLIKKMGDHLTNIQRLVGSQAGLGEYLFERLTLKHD
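Apoferritin-based anesthetic binding model; compound displacement of fluorescent 1-AMA measured as endpoint fluorescence after 10 minutes at room temperature, scaled to free-ligand and complex controls.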
FLuc counter 3: blocks purified firefly luciferase in Nrf2 counterscreen; shares compounds with Nrf2 block; purified firefly luciferase, luminescence inhibition; Potency, µM (series often up to 57.5 µM), for the others: top-dose activity change, negative = inhibition, most hits filed as inhibitors; 1,400 tested, 4% active; note: potency is the fitted concentration of half-maximal effect; % is set by controls: 0 for no effect and ±100 for the full control effect; nearly all actives have a fitted effect of over 65% in size
A549 tox-2: counter-screen for Nrf2 inhibitors: cytotoxicity in A549 ARE cells | shares compounds with Nrf2 block | A549 ARE-Fluc cells, cytotoxicity counterscreen | Potency, µM (series often up to 46.1 µM), inactives show at the highest dose activity change, negative = cytotoxicity, usual class: inhibitors | 1,400 tested, 2% active;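 note: potency is the fitted concentration of half-maximal effect; cells exposed to compounds for 18 to 24 hours; % is set by controls: 0 for no effect and ±100 for the full control effect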
Nrf2 ARE inh: Nrf2 inhibition confirmed, A549 ARE-luciferase. A549 ARE-firefly luciferase reporter, luminescence. 1,400 tested, 74% active. shares compounds with Nrf2 block. Potency, µM (series often up to 46.1 µM), for the others: at the highest dose activity change, negative = inhibition, hits mostly inhibitors; note: potency is the fitted concentration of half-maximal effect; % is set by controls: 0 for no effect and ±100 for the full control effect; nearly all actives have a fitted effect of over 65% in size
IDH1 autofl: counter-screen for mutant IDH1 inhibitors: fluorescence interference; shares compounds with mIDH1 inhibitor; inhibition of signal, % at 51.2 µM; 750 tested, under 10 active; AID 623980; Resorufin detection reagent fluorescence interference, cell-free;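 note: 0% = wells with normal resorufin and full inhibition = wells lacking resorufin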
IDH1 WT: inhibits human wild-type IDH1, mutant selectivity check; shares compounds with mIDH1 inhibitor; WT IDH1 enzyme, NADPH diaphorase/resazurin fluorescence; Potency, µM (doses to about 115 µM), inactives show at the top dose activity change, negative = inhibition, usual class: inhibitors; 750 tested, 9% active; AID 623995;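 note: potency is the fitted concentration of half-maximal effect; 0% = full WT IDH1 enzyme control and full inhibition = no enzyme wells; nearly all actives have a fitted effect of over 55% in size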
Target sequence (O75874 whole entry, looked up): as the sequence (O75874 whole entry R132H, stated change not applied) above, with H132R counted along it
mIDH1 confirm: confirmation of human mutant IDH1 inhibitors | shares compounds with mIDH1 inhibitor | IDH1 R132H enzyme, NADPH diaphorase/resazurin fluorescence | Potency, µM (highest dose often 76.6 µM), for the others: at the highest dose activity change, negative = inhibition, hits mostly inhibitors | 750 tested, 83% active; note: potency is the fitted concentration of half-maximal effect; nearly all actives have a fitted effect of over 50% in size
* = called active by the depositor; ? = inconclusive; nt = no result given; [ ] = another dose, or the depositor's remark. Unless noted, calls come from the whole dose curve; as a rule, active = well fitted curve in the direction sought with a large enough effect; inconclusive = small, poorly fitted or top-dose-only effect, or another doubt; inactive = no such curve, though single readings can be large; an effect the other way counts as inactive or inconclusive.

SMILES	Nrf2 ARE act	Nrf2 block	Giardia kill	mIDH1 inhibitor	A549 tox-1	Apoferritin bind	FLuc counter 3	A549 tox-2	Nrf2 ARE inh	others
CCC(=O)Oc1ccc(C(=O)Nc2cccc(C(=O)c3ccccc3)c2)cc1	6.5%	?	-3.3	26.1µM*	-4.7%	-20.7%	nt	nt	nt	IDH1 autofl=-4.8;IDH1 WT=4.8%;mIDH1 confirm=10µM*
CNC(C)Cc1ccccc1OC (configuration not stated)	nt	nt	nt	nt	nt	0.5%	nt	nt	nt
CCCCCc1nc2ccccc2c(=O)n1-c1ccc(C)cc1	4.5%	9.5%	nt	-1.0%	-0.1%	-0.5%	nt	nt	nt
COc1ccccc1N=c1scc(-c2ccc(S(=O)(=O)N3CCCC3)cc2)n1C	-0.8%	3.66µM*	nt	-5.3%	-17.3%	184.1%	1.0%	-25.7%	6.51µM*
O=C(N/N=C/c1c(O)n(C2CCCCC2)c(=S)[nH]c1=O)c1ccccc1O	-0.7%	1.5%	?	?	0.2%	-6.9%	nt	nt	nt	IDH1 autofl=8.6;IDH1 WT=-4.7%;mIDH1 confirm=44.7µM*
CN(C)C(=O)Oc1ccc(C(=O)c2ccccc2)cc1	2.4%	-29.2%	-18.4	5.1%	5.4%	-11.2%	nt	nt	nt
CCC(C)n1c(=O)[nH]c(C)c(Br)c1=O (configuration not stated)	nt	nt	nt	nt	nt	-7.3%	nt	nt	nt
COc1cc(C[C@@H](C)N)c(OC)cc1I	0.5%	?	-5.6	3.3%	-23.2%	0.6%	0.9%	-7.1%	0.1%
C[C@@H]1O[C@H](C[N+](C)(C)C)C[C@@H]1O	nt	nt	nt	nt	nt	3.7%	nt	nt	nt
CC(C)c1ccc2c(c1O)CCC1C3=C(CC[C@]21C)C(=O)OC3 (some centres not stated)	nt	nt	nt	nt	nt	-15.0%	nt	nt	nt
CC(=O)c1cccc(NC(=O)c2cc3c(s2)-c2c(C)cccc2OC3)c1	2.5%	7.31µM*	nt	-24.5%	-17.2%	55.8%	-14.0%	-21.7%	6.51µM*
C[C@]12CCC3C(C=CC4=CC(=O)CC[C@]43C)C1CC[C@]2(O)CCC(=O)O (some centres not stated)	nt	nt	nt	nt	nt	4.1%	nt	nt	nt
COC(=O)C1(C)C=C2C(=C(C)C(=O)C2C)CN1 (configuration not stated)	nt	nt	nt	nt	nt	-14.1%	nt	nt	nt
CC(C)C[C@H](NC(=O)CNC(=O)[C@H](CCC(N)=O)NC(=O)[C@H](Cc1ccc(O)cc1)NC(=O)[C@@H](NC(=O)[C@H](Cc1ccc(O)cc1)NC(=O)CNC(=O)[C@@H](N)CCCN=C(N)N)C(C)C)C(=O)O	nt	nt	nt	nt	nt	-1.8%	nt	nt	nt
CC(=O)OC1CC(OC2C(O)CC(OC3C(O)CC(OC4CCC5(C)C(CCC6C5CCC5(C)C(C7=CC(=O)OC7)C(O)CC65O)C4)OC3C)OC2C)OC(C)C1OC1OC(CO)C(O)C(O)C1O (configuration not stated)	-2.5%	0.326µM*	-13.5	4.3%	?	nt	3.7%	?	0.291µM*
CCOC(=O)c1c(-n2c(C)cc(C=C3C(=O)NC(=O)NC3=O)c2C)sc2c1CCCC2	-0.7%	-12.6%	-7.8	18.5µM*	-7.3%	-20.6%	nt	nt	nt	IDH1 autofl=-4.5;IDH1 WT=28.2µM*;mIDH1 confirm=11.2µM*
COc1ccc(NC(=O)CCc2nc(C3=CCN(Cc4cccc(C)c4)CC3)no2)c(OC)c1	0.5%	nt	nt	-5.4%	5.0%	4.0%	nt	nt	nt
CC(=O)OC1CC2(O)C3CCC4CC(O)CCC4(C)C3CCC2(C)C1C1=CC(=O)OC1 (configuration not stated)	-2.2%	0.0651µM*	11.8	1.9%	?	nt	2.1%	?	0.058µM*
O=c1c2ccccc2nc(/C=C/c2cccnc2)n1Cc1ccccc1	14.7%	-1.7%	-18.3	41.4µM*	-0.9%	-14.8%	nt	nt	nt	IDH1 autofl=4.5;IDH1 WT=44.7µM*;mIDH1 confirm=25.1µM*
Cc1c(F)c(F)c(COC(=O)C2C(/C=C(\Cl)C(F)(F)F)C2(C)C)c(F)c1F (configuration not stated)	nt	nt	nt	nt	nt	10.3%	nt	nt	nt
COc1cccc(NC(=O)CCc2nc(-c3ccc(C(C)(C)C)cc3)no2)c1	-3.9%	0.259µM*	nt	19.7%	-2.9%	?	2.39µM*	-4.8%	0.92µM*
C[C@@]12CC[C@H](O)C[C@@H]1CC[C@H]1[C@H]2CC[C@@]2(C)[C@@H](C3=CC(=O)OC3)CC[C@]12O	nt	nt	nt	nt	nt	-2.3%[29.3 µM]	nt	nt	nt
Nc1nc(F)nc2c1ncn2[C@@H]1O[C@H](CO)[C@@H](O)[C@@H]1O	-1.1%	5.8µM*	?	6.6%	-4.8%	3.9%	-1.8%	-20.8%	16.4µM*
COC1C(O)C(C)O[C@@H](OC2CC[C@@]3(C)C4CC[C@]5(C)C(C6=CC(=O)OC6)CC[C@@]5(O)C4CC[C@@H]3C2)C1O (some centres not stated)	nt	nt	nt	nt	nt	-3.6%	nt	nt	nt
CCCCCc1nc2c(c(=O)c3ccccc3n2C)c(=O)n1C1CCCCCC1	0.0%	?	19.4	10.4µM*	?	?	nt	nt	nt	IDH1 autofl=-6.0;IDH1 WT=35.5µM*;mIDH1 confirm=5.01µM*
COCCCn1c(N)c(C(=O)Nc2sc3c(c2C(=O)OC)CCCC3)c2nc3ccccc3nc21	0.1%	0.3%	6.1	?	1.6%	-6.9%	nt	nt	nt	IDH1 autofl=4.8;IDH1 WT=-3.2%;mIDH1 confirm=?
CC1OC(OC2C=C3CCC4C(CCC5(C)C(c6ccc(=O)oc6)CCC45O)C3(C)CC2)C(O)C(OC2OC(CO)C(O)C(O)C2O)C1O (configuration not stated)	-2.3%	0.0731µM*	-17.4	2.6%	?	nt	1.7%	?	0.0082µM*
